High-throughput results deposited in PubChem by National Center for Advancing Translational Sciences (NCATS).
DT40 TDP1 no CPT: qHTS for Inhibitors of human tyrosyl-DNA phosphodiesterase 1 (TDP1): qHTS in cells in absence of CPT; 420,000 compounds, 15% hits; Potency, µM (titrated, usually from 46.2 µM), for the others: at the top dose activity change, negative = growth inhibition, actives largely listed as inhibitors; DT40 Tdp1-/- hTDP1 cells, no CPT, ATP luminescence, 48 h; also: potency is read from the fitted curve at half-maximal effect; nearly all actives have a fitted effect of over 55% in size
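No-CPT arm: Tdp1-/-;hTDP1 DT40 cells (400/well) plus compounds, incubated ≥48 hr at 37 °C. Readout CellTiter-Glo luminescence.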
TDP1 cell CPT: qHTS for Inhibitors of human tyrosyl-DNA phosphodiesterase 1 (TDP1): qHTS in cells in presence of CPT; 420,000 compounds, 12% hits; Potency, µM (doses to about 46.2 µM), inactives show at the highest dose activity change, negative = growth inhibition, hits mostly inhibitors; chicken DT40 Tdp1-/-;hTDP1 cells + 20 nM CPT, ATP luminescence, 48 h; AID 686979, 2013; also: potency is read from the fitted curve at half-maximal effect; nearly all actives have a fitted effect of over 55% in size
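Chicken DT40 Tdp1-/- cells complemented with human TDP1, 400 cells/well, exposed to compounds plus 20 nM camptothecin for at least 48 h at 37 C; viability read as ATP content by CellTiter-Glo luminescence.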
HT1080-NT tox: qHTS for induction of synthetic lethality in tumor cells producing 2HG: qHTS for the HT-1080-NT fibrosarcoma cell line; HT-1080-NT fibrosarcoma viability, CellTiter-Glo ATP luminescence, 48 h; Potency, µM (doses to about 46.1 µM), for the others: top-dose activity, negative = less viability, most hits filed as cytotoxic; 360,000 compounds, 1.6% hits; AID 686970, 2013;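 also: NT is the 2HG producing partner of a matched IDH1 knockdown line; potency is read from the fitted curve at half-maximal effect; 0% = DMSO-treated cells and -100% = media-only wells without cells; nearly all actives have a fitted effect of over 55% in size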
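Fibrosarcoma NT cells, 750 per well in 5% FBS RPMI, were exposed to compound for 48 hours. Viability: CellTiter-Glo luminescence.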
IL1B secr inh: qHTS for Inhibitors of Inflammasome Signaling: IL-1-beta AlphaLISA Primary Screen; THP-1 LPS/ATP IL-1B secretion, AlphaLISA, 16 h; hits give low values; activity change, % at 57.5 µM; 360,000 compounds, 4.7% hits; AID 743279, 2014; in the data active = activity change below about -50%; inconclusive = mostly about -30% to -49%
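THP-1 cells pretreated 1 hr with compounds (up to 57.5 uM final), then stimulated with LPS (250 ng/mL final) plus ATP (1.25 mM final); secreted IL-1B measured by AlphaLISA after 16 hr, decreased signal indicating inhibition.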
HT1080 IDH1KD tx: qHTS for induction of synthetic lethality in tumor cells producing 2HG: qHTS for the HT-1080-IDH1KD cell line; HT-1080 IDH1 knockdown viability, ATP luminescence, 48 h; Potency, µM (highest dose often 46.1 µM), for the others: top-dose activity, negative = toxicity, hits mostly cytotoxic; 360,000 compounds, 2% hits;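 also: potency is read from the fitted curve at half-maximal effect; 0% = DMSO wells and -100% = cell-free medium wells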
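After a 2 h attachment period, IDH1KD HT-1080 cells took pin-transferred compound for 48 h at 37 °C; ATP-based luminescence after 10 min room-temperature reagent incubation reported viability.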
ALOX12 inh: Primary qHTS assay for inhibitors of human arachidonate 12S-lipoxygenase (ALOX12): Round 2; Potency, µM (doses to about 108 µM), inactives show at the top dose activity change, negative = inhibition, actives largely listed as inhibitors; 580,000 compounds, 1.1% hits; purified 12hLO, xylenol orange hydroperoxide absorbance; Polyunsaturated fatty acid lipoxygenase ALOX12 (Homo sapiens), P18054; also: potency is read from the fitted curve at half-maximal effect
Target sequence (P18054 whole entry, looked up): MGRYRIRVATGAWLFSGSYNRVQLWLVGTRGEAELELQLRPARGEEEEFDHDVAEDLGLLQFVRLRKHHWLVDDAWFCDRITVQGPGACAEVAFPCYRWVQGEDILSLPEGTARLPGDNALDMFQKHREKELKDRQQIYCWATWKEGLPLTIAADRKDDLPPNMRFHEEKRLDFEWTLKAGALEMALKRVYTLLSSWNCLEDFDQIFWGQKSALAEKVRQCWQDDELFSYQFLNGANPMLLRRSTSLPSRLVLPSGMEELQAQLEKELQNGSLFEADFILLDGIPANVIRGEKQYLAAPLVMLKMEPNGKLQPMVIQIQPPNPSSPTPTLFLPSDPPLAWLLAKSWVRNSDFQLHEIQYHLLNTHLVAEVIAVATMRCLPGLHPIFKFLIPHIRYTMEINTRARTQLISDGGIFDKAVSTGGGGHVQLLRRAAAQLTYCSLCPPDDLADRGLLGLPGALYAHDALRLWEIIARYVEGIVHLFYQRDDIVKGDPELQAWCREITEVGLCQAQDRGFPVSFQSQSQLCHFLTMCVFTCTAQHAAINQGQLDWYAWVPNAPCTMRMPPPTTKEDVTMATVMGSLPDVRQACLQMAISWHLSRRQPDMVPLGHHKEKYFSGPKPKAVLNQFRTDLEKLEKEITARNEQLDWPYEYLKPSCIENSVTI
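Purified human 12hLO at 150 nM in 25 mM Hepes, 0.01% Triton X-100, pH 7.0, preincubated 15 min at room temperature with compound. Reaction started with 40 uM arachidonic acid, 30 min at room temperature. Hydroperoxide measured by Fe-xylenol orange, 573/405 nm absorbance ratio.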
* = called active by the depositor; [ ] = remark or other dose. The full list was thinned out, with hits kept by preference. Unless noted, calls follow the shape of the dose curve; as a rule, active = well fitted curve in the direction sought with a large enough effect; inconclusive = small, poorly fitted or top-dose-only effect, or another doubt; inactive = no such curve, though single readings can be large; an effect the other way counts as inactive or inconclusive. Unless noted, % is scaled to controls: 0 for no effect and ±100 for the full control effect.

`Cc1ccccc1Nc1c(-c2ccc(N3CCOCC3)cc2)nc2ccccn12` gave DT40 TDP1 no CPT inconclusive, TDP1 cell CPT inconclusive and ALOX12 inh -15%.
`COc1ccc(C(=O)/C=C/C(=O)N(Cc2ccccc2OC)C(C(=O)NC2CCCCC2)c2ccncc2)c(O)c1` (stereo unspecified) gave DT40 TDP1 no CPT 21µM*, TDP1 cell CPT inconclusive, HT1080-NT tox inconclusive, IL1B secr inh -78*, HT1080 IDH1KD tx inconclusive and ALOX12 inh -8%.
Screening CC(C)CNC(=O)Cc1ccc2c(c1)CCCC2 returned ALOX12 inh 21%.
`CC[N+](C)(C)c1ccc(/C=C/c2ccncc2)cc1` gave DT40 TDP1 no CPT 0.63µM* and TDP1 cell CPT 0.71µM*.
Screening CC(NC(=O)C1CCCCC1)c1ccccc1 (stereo unspecified) returned ALOX12 inh 5%.
`C[C@H]1CN=C(Nc2ccccc2)N1CCCC1CCCCC1` gave DT40 TDP1 no CPT inconclusive, TDP1 cell CPT inconclusive, HT1080-NT tox -3%, IL1B secr inh inconclusive, HT1080 IDH1KD tx -21% and ALOX12 inh 16%.
Screening COc1ccc(Nc2oc(-c3ccc(Cl)cc3)nc2C#N)cc1 returned DT40 TDP1 no CPT 2.9µM*, TDP1 cell CPT 6.5µM*, HT1080-NT tox inconclusive, IL1B secr inh -15, HT1080 IDH1KD tx inconclusive and ALOX12 inh inconclusive.
COC(=O)C1CCN(C(=O)c2oc3c(Cl)cc(C)cc3c2C)CC1 was read as DT40 TDP1 no CPT 21µM*, TDP1 cell CPT inconclusive, HT1080-NT tox 17%, IL1B secr inh -3, HT1080 IDH1KD tx 1% and ALOX12 inh 1%.
For Cc1cccn2c(=O)c3cc(S(=O)(=O)c4ccccc4)c(=N)n(Cc4ccco4)c3nc12 the results were DT40 TDP1 no CPT 15%, TDP1 cell CPT 0%, HT1080-NT tox 25%, IL1B secr inh -18, HT1080 IDH1KD tx 17% and ALOX12 inh -3%.
Screening COc1ccc(-c2nc3cnc(N4CCN(C)CC4)nc3n(Cc3ccc(F)cc3)c2=O)cc1 returned DT40 TDP1 no CPT -24%, TDP1 cell CPT inconclusive and ALOX12 inh inconclusive.
`O=c1c2ccccc2sn1-c1ccccc1F` gave DT40 TDP1 no CPT 2.9µM*, TDP1 cell CPT 2.6µM*, HT1080-NT tox -9%, IL1B secr inh -107*, HT1080 IDH1KD tx inconclusive and ALOX12 inh inconclusive.
`O=S(Cc1cc(Sc2ccccc2)nc(-c2ccccc2)n1)c1ccccc1` (stereo unspecified) gave DT40 TDP1 no CPT 16µM*, TDP1 cell CPT inconclusive, HT1080-NT tox inconclusive, IL1B secr inh -7, HT1080 IDH1KD tx inconclusive and ALOX12 inh 0%.
For CC(C)CNC(=O)COC(=O)c1ccc(Br)cc1 the results were ALOX12 inh -35%.
`CNC(=O)CCc1cn(Cc2ccccc2C)c2ccccc12` gave ALOX12 inh 6%.
Screening COc1ccccc1Nc1nc(-c2c[nH]c(C(=O)N3CCCC3)c2)cs1 returned ALOX12 inh -21%.
`C#CCNC(=O)c1cc(-c2cccc(C(F)(F)F)c2)c2nncn2n1` gave ALOX12 inh 1%[6.33 µM].
O=C(NCc1ccc(Cn2cccn2)cc1)c1cn[nH]c1-c1ccccc1 was read as ALOX12 inh -66%.
For CCN(Cc1nccn1C)C(=O)c1cc(-c2cnc(C)nc2)nc2ccc(F)cc12 the results were ALOX12 inh 24%.
`O=C1CCN(C(=O)Nc2ccccc2F)CCCC(c2nc(-c3cccnc3)no2)CCN1` (stereo unspecified) gave ALOX12 inh 49%.
Screening O=C(N/N=C/c1ccc([N+](=O)[O-])o1)C(=O)Nc1ccc(C(=O)O)cc1 returned DT40 TDP1 no CPT -14%, TDP1 cell CPT -24%, HT1080-NT tox -17%, IL1B secr inh 18, HT1080 IDH1KD tx 9% and ALOX12 inh -21%.
Screening CCN(CC)S(=O)(=O)c1cccc(NC(=O)c2ccc3ccccc3n2)c1 returned ALOX12 inh 42%.
`O=C(Nc1nc(-c2ccccc2)cs1)c1cccc([N+](=O)[O-])c1` gave DT40 TDP1 no CPT inconclusive, TDP1 cell CPT inconclusive, HT1080-NT tox -9%, IL1B secr inh -79*, HT1080 IDH1KD tx -13% and ALOX12 inh -37%.
`O=C(NC1CCCCC1)C(c1ccnc2ccccc12)n1c(=O)c(-c2ccccc2)nc2ccccc21` (stereo unspecified) gave DT40 TDP1 no CPT 13µM*, TDP1 cell CPT 10µM*, HT1080-NT tox 13µM*, IL1B secr inh 55, HT1080 IDH1KD tx 12µM* and ALOX12 inh -22%.
For COc1ccc(N2C(=O)C(Cl)=C(Nc3ccc(OC)cc3OC)C2=O)cc1 the results were DT40 TDP1 no CPT inconclusive, TDP1 cell CPT 2%, HT1080-NT tox -7%, IL1B secr inh -6, HT1080 IDH1KD tx -9% and ALOX12 inh 27%.
`CCCC1=[N+](CC(=O)c2ccccc2)CCn2c(C)ccc21` gave DT40 TDP1 no CPT 2.1µM*, TDP1 cell CPT 2.9µM*, HT1080-NT tox 0%, IL1B secr inh inconclusive, HT1080 IDH1KD tx -24% and ALOX12 inh -17%.
Cc1onc(-c2ccccc2Cl)c1C(=O)N1CCN(c2cccc(Cl)c2)CC1 was read as DT40 TDP1 no CPT 1.5µM*, TDP1 cell CPT 1.6µM*, HT1080-NT tox 2.6µM*, IL1B secr inh 71, HT1080 IDH1KD tx 2.1µM* and ALOX12 inh 7%[57.4 µM].
For Cn1c(=O)c2c(-c3ccccc3)n(-c3cccc(O)c3)cc2n(C)c1=O the results were DT40 TDP1 no CPT 9.2µM*, TDP1 cell CPT 18µM*, HT1080-NT tox -3%, IL1B secr inh -13, HT1080 IDH1KD tx -17% and ALOX12 inh -24%.
